Measured values: PubChem BioAssay AID431 (Sanford-Burnham Center for Chemical Genomics, 2006)
Hit rate of the full screen: of about 63,000 compounds, about 1,100 (1.7%) were called active.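 The calls were made as follows: active = compounds whose percent cytotoxicity in the single-dose primary screen, scaled between solvent and toxic-drug controls, exceeds 50; inactive = the rest.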 The list comes from a sample in which actives are over-represented; it also holds similar structures and randomly drawn compounds. Entries with a potency or affinity are not part of this list.

experiment: cytotoxicity in KRAS-transformed pancreatic duct cells, primary screen, cell-based, fluorescence, HTS (AID 431); details: HPDE-C7K KRASV12 cells, Alamar Blue viability, 48 h; at 10 µM; stronger effect = higher value;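 also: 0% = DMSO solvent wells and 100% = doxorubicin-treated wells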

SMILES	cytotoxicity
COc1ccc2nc(NCCO)[nH]c2c1	-14.2% (inactive)
O=C(CSc1nc(-c2ccco2)cc(C(F)(F)F)n1)Nc1cccnc1	-0.8% (inactive)
COCCn1c(SCC#N)nnc1-c1ccccc1O	-24.2% (inactive)
CCOc1ccc(C(=O)N2CCc3cc(OC)c(OC)cc3C2)cc1OCC	45.5% (inactive)
Cc1cc(Cl)ccc1OC(C)C(=O)Nc1ccccc1N1CCOCC1 (configuration not stated)	-12.8% (inactive)
C=CCNc1nc(N2CCCCC2)c(C#N)c2c1CN(Cc1ccccc1)CC2	-1.7% (inactive)
Cn1c(NCCN2CCOCC2)nc2c1c(=O)n(Cc1cccc(Cl)c1)c(=O)n2C	22.4% (inactive)
O=C(Nc1nc2c(s1)CCc1ccccc1-2)c1cccs1	-14.1% (inactive)
COc1ccc(C(=O)Oc2ccc3c(c2)OCO3)cc1OC	-16.2% (inactive)
OC[C@H]1O[C@@H](n2cnc3c(NC4CCCC4)ncnc32)[C@H](O)[C@@H]1O	3.7% (inactive)
COC(=O)C1CCN(Cc2cc(=O)oc3cc(OC)ccc23)CC1	-31.4% (inactive)
CCOc1ccccc1NC(=O)N1C2CCCC1CC(NC(=O)C1CC1)C2 (configuration not stated)	-3.2% (inactive)
COc1ccc(C2N(c3ccc(F)cc3)C(=O)C3CCCN32)cc1 (configuration not stated)	-2.8% (inactive)
CCCCNC(=O)C1CCCN1C(=O)Nc1cccc(OC)c1 (configuration not stated)	-7.7% (inactive)
COc1ccc(-c2cc(=O)[nH]c(NCc3ccccc3)n2)cc1	7.1% (inactive)
COc1cc(C2c3c(n[nH]c3C)C(=O)N2c2ccc(Br)cc2)ccc1O (configuration not stated)	37.4% (inactive)
COc1ccc2c3c(cccc13)OCC2=O	18.6% (inactive)
COC(=O)c1ccc(C2C(C#N)=C(N)Oc3cc(C)n(C)c(=O)c32)cc1 (configuration not stated)	-10.1% (inactive)
Cc1ccc(S(=O)(=O)Nc2cccc(-c3cn4ccsc4n3)c2)cc1	64% (active)
CCN(CC)c1ccc2cc(-c3nc4ccccc4n3C)c(=O)oc2c1	53.3% (active)
N=c1n(CCN2CCCCC2)c2ccccc2n1CC(O)COc1ccccc1 (configuration not stated)	16% (inactive)
O=C(Cn1c(CO)nc2ccccc21)Nc1cc(C(F)(F)F)ccc1N1CCOCC1	-13.4% (inactive)
Cc1ccc2cc(CN(Cc3ccccc3)Cc3nnnn3C3CCCC3)c(=O)[nH]c2c1	56.3% (active)

SMILES	cytotoxicity
O=C(c1ccncc1)c1ccc(Br)cc1	1.4% (inactive)
COc1ccccc1C1CC(=O)Nc2cc3c(cc21)OCCO3 (configuration not stated)	63.8% (active)
N#Cc1nc(-c2ccc(F)cc2)oc1N1CCCC1	3.4% (inactive)
CCCCN(CC)C(=O)c1ccc(Cl)c(Cl)c1	-3.6% (inactive)
Cc1ccc(/C(O)=C2\C(=O)C(=O)N(c3cc(C)on3)C2c2cccc(Cl)c2)cc1 (configuration not stated)	55.9% (active)
COc1ccc(C2C3=C(CCCC3=O)Nc3nc(SCc4ccccc4)nn32)cc1OC (configuration not stated)	-8.6% (inactive)
Cc1nn2c(N3CCN(C(=O)c4ccco4)CC3)cc(C(C)(C)C)nc2c1-c1ccccc1	70.2% (active)
Cc1cc(C)n(-c2nc3c(c(=O)[nH]c(=O)n3C)n2CCc2ccccc2)n1	11.3% (inactive)
Cc1noc(C)c1S(=O)(=O)N(CC(=O)Nc1ccc2c(c1)OCO2)c1ccc(C(C)C)cc1	-3.1% (inactive)
Cc1[nH]c(-c2ccco2)nc1C(=O)O	1.6% (inactive)
Cc1nnc(SCCn2c(N3CCN(C)CC3)nc3c2c(=O)n(C)c(=O)n3C)s1	3.6% (inactive)
Cc1ccc(Cl)cc1N1CCN(Cc2nc3c(c(=O)[nH]c(=O)n3C)n2Cc2ccccc2F)CC1	117% (active)
CC(c1ccccc1)n1cc(C(=O)NCc2ccccn2)nn1 (configuration not stated)	-7.5% (inactive)
Cc1ccc(-c2nnn(CC(=O)N(c3ccccc3)C(C(=O)NC3CCCC3)c3ccco3)n2)o1 (configuration not stated)	-7.9% (inactive)
COC(=O)c1ccccc1S(=O)(=O)N(Cc1ccco1)Cc1cc2cc(OC)ccc2[nH]c1=O	-1.7% (inactive)
CCc1nnc(NC(=O)CSc2nnc(-c3ccccc3O)n2-c2ccc(C)cc2C)s1	61.3% (active)
O=C(CSc1nc(O)cc(=O)n1-c1ccccc1)NCc1ccccc1	-1% (inactive)
O=C(NCc1ccccn1)Nc1ccc(Cl)c(Cl)c1	1.8% (inactive)
CCOC(=O)N1CCN(C(=O)c2c(O)c3cccc4c3n(c2=O)CC4)CC1	-3% (inactive)
Cc1nc(-c2ccc(C(=O)O)cc2)cs1	-9.4% (inactive)
Cc1cc(C)nc(SCc2ccc3nonc3c2)n1	-23.2% (inactive)
O=C(Nc1cccc(NC(=O)c2ccc(-c3cccc(Br)c3)o2)c1)c1ccco1	66.3% (active)
CSCCC(NC(=O)c1ccco1)C(=O)OC(C)C(=O)NC(=O)NC1CCCCC1 (configuration not stated)	-4.2% (inactive)

SMILES	cytotoxicity
CN(C)CCOc1nc(-c2ccccc2)nc2c1oc1ccccc12	56.8% (active)
COc1ccccc1-c1cc(C(F)(F)F)nc(S(=O)(=O)CCCC(=O)Nc2cc(C)on2)n1	27.3% (inactive)
O=c1n(Cc2ccccc2Cl)c2sc3c(c2c2ncnn12)CCCC3	-12.2% (inactive)
CCOC(=O)CSC(CC)C(=O)Nc1nnc(C(C)C)s1 (configuration not stated)	1.3% (inactive)
CCCCOc1ccc(S(=O)(=O)Nc2cc(OC)ccc2OC)cc1	32.5% (inactive)
COc1cccc2sc(Nc3nc(-c4ccccn4)cs3)nc12	58.6% (active)
CCOC(=O)c1[nH]c2ccc(OC)cc2c1NC(=O)C(C)N1CCSCC1 (configuration not stated)	31.2% (inactive)
CCCCSc1nnc(C)c(=O)[nH]1	-3.8% (inactive)
COc1ccc(CC(=O)Nc2cccc(-c3nnc(-c4ccc(C)cc4)o3)c2)cc1OC	18.8% (inactive)
O=C(COC(=O)C(O)c1ccccc1)c1ccc2c(c1)OCCO2 (configuration not stated)	-14.7% (inactive)
COc1ccc(N(Cc2cc3ccccc3[nH]c2=O)C(=O)C2CCCO2)cc1 (configuration not stated)	14.6% (inactive)
Cc1cc(=O)n2[nH]c(C)c(-c3ccccc3)c2n1	-7% (inactive)
CCC(Sc1nc2cc3c(cc2c(=O)n1Cc1ccco1)OCO3)C(=O)Nc1ccccc1OC (configuration not stated)	-11.9% (inactive)
O=C(CSc1nc2ccccc2c(=O)n1Cc1ccco1)NCc1ccco1	-11.8% (inactive)
O=C(CSc1nc2ccccc2s1)NC(=O)NCc1ccco1	87.6% (active)
Cc1ccc2c(c1)CC1(CN2C)C(=O)OC2(CCCCC2)OC1=O	-4.6% (inactive)
CCN(Cc1ccccc1)S(=O)(=O)c1ccc(C(=O)Nc2nnc(-c3ccccc3OC)o2)cc1	37.9% (inactive)
O=C(c1c(O)c2ccccc2oc1=O)C1CCC1	6.1% (inactive)
N=c1n(CCN2CCCC2)c2ccccc2n1CC(O)c1ccco1 (configuration not stated)	-3.9% (inactive)
CCN(CC)CCCN1C(=O)C(=O)/C(=C(/O)c2ccc3c(c2)OCCO3)C1c1ccco1 (configuration not stated)	5.8% (inactive)
O=C(Cn1c(CN2CCCCC2)nc2ccccc2c1=O)NCc1ccco1	-21.9% (inactive)
O=C(Nc1ccc(F)c(F)c1)NC1CCCCC1	-0.5% (inactive)
Cc1ccc(CNc2ncc(-c3ccc4c(c3)OCO4)n2C)cc1	-5.9% (inactive)

SMILES	cytotoxicity
CCOc1ccc(N2CC(C(=O)Nc3ccc(F)cc3F)CC2=O)cc1 (configuration not stated)	-19.6% (inactive)
COc1ccc(-n2nnnc2SCC(=O)c2cccc(OC)c2)cc1	25.7% (inactive)
COc1ccc(OC)c(Nc2nc(-c3sc(N)nc3C)cs2)c1	37.6% (inactive)
Oc1ccccc1-c1cc(-c2ccc3c(c2)OCCO3)n[nH]1	16.4% (inactive)
COc1ccc(N2CCN(Cc3cc(=O)oc4ccc(Cl)cc34)CC2)cc1	-1.6% (inactive)
CCn1c(SCC(=O)NCc2ccco2)nc2cccnc21	-20.4% (inactive)
Cc1ccc2cc(CN(C(=O)c3ccco3)c3ccccc3)c(=O)[nH]c2c1	-0.6% (inactive)
c1coc(-c2nn3c(-c4ccco4)nnc3s2)c1	-16.1% (inactive)
COc1ccc(-n2c(N)c(C(=O)NCc3ccco3)c3nc4ccccc4nc32)c(OC)c1	5.2% (inactive)
O=S(=O)(Nc1ccc(S(=O)(=O)N2CCCCC2)cc1)c1cccs1	-10.1% (inactive)
Cc1cc(NC(=O)CCCS(=O)(=O)c2nc(-c3cccs3)cc(C(F)(F)F)n2)no1	4.1% (inactive)
COc1ccc(C2CC(=O)C3=C(C2)NC(C)=C(C#N)C3c2ccc(N(C)C)cc2)cc1 (configuration not stated)	-3.8% (inactive)
CCOC(=O)CC1=C(C(=O)OCC)C(c2ccc(OC)c(OC)c2)C(C#N)=C(N)O1 (configuration not stated)	5.7% (inactive)
c1cn2c(NC3CCCC3)c(-c3ccc(N4CCOCC4)cc3)nc2cn1	7.8% (inactive)
CCOC(=O)CSc1nc2cc(OCC)ccc2cc1C#N	56.4% (active)
O=C(c1ccc(Br)o1)N1CCN(Cc2ccc3c(c2)OCO3)CC1	-4.9% (inactive)
CCOC(=O)c1csc(NC(=O)c2ccc(S(=O)(=O)N(C)C)cc2)n1	5.4% (inactive)
COc1ccc(C2c3c(-c4ccccc4O)n[nH]c3C(=O)N2CCc2ccc(OC)c(OC)c2)cc1 (configuration not stated)	51.4% (active)
O=C(c1ccccc1)c1coc2ccc(O)c(Cl)c12	-15% (inactive)
CC(C)(C)NC(=O)c1ccc2nccnc2c1	12.3% (inactive)
CCN1CCN(c2ccc(NC(=O)c3cccc4ncccc34)cc2)CC1	-12.5% (inactive)
CCc1nnc(NC(=O)c2cccc(C(=O)Nc3nnc(CC)s3)n2)s1	53.1% (active)
CC1CCCN(CCCNC(=O)c2coc3nc4ccccc4nc23)C1 (configuration not stated)	9.2% (inactive)
